In the library only some 19% were active in any assay of this set; here they are far more common.
Gal4-VP16 FLuc = VP16 counterscreen qHTS for inhibitors of ROR gamma transcriptional activity; Drosophila S2 Gal4-VP16 UAS-luciferase, luminescence, 20 h; Potency, µM (doses to about 53.6 µM), without a hit: at the top dose activity, negative = inhibition, usual class: inhibitors; actives 3.5% (n = 310,000); AID 2546, 2010;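 also: Gal4-VP16 expression switched on by copper sulfate through the metallothionein promoter; nearly all actives have a fitted effect of over 50% in size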
TDP1 cell noCPT = qHTS for Inhibitors of human tyrosyl-DNA phosphodiesterase 1 (TDP1): qHTS in cells in absence of CPT. DT40 Tdp1-/- hTDP1 cells, no CPT, ATP luminescence, 48 h. Potency, µM (series often up to 46.2 µM), for the others: top-dose activity change, negative = growth inhibition, most hits filed as inhibitors. actives 15% (n = 420,000); also: nearly all actives have a fitted effect of over 55% in size
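Compound effects on proliferation are scored in DT40 Tdp1-/-;hTDP1 cells in the absence of CPT. ATP levels (CellTiter-Glo luminescence) are recorded after a ≥48 hr, 37 °C incubation.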
TDP1 inh = qHTS Assay for Inhibitors of Tyrosyl-DNA Phosphodiesterase (TDP1); recombinant TDP1, AlphaScreen DNA substrate cleavage; Tyrosyl-DNA phosphodiesterase 1 (Homo sapiens), Q9NUW8; actives 0.28% (n = 350,000); Potency, µM (top dose mostly 130 µM), for the others: at the highest dose activity change, negative = inhibition, usual class: inhibitors; also: nearly all actives have a fitted effect of over 40% in size
Target sequence (Q9NUW8 whole entry, looked up): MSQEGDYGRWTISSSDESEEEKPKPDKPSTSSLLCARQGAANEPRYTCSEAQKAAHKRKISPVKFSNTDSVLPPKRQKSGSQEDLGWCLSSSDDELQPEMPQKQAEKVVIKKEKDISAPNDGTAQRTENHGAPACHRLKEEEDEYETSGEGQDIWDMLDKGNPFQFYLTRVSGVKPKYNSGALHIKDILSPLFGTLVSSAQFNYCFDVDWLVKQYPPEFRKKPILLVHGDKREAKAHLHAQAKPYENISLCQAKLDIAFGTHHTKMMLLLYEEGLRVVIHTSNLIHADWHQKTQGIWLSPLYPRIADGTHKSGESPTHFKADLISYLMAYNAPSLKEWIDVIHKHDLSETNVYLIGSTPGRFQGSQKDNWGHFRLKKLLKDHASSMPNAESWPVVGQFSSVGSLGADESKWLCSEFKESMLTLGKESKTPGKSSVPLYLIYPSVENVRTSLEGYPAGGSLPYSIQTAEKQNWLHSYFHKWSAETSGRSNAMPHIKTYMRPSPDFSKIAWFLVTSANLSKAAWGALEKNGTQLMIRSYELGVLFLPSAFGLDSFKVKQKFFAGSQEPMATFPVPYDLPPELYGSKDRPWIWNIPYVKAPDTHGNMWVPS
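Recombinant human Tdp1 (E. coli-expressed, 1 nM final) preincubated with compounds 15 min at room temperature, then 5'-biotin/3'-phosphotyrosine-FITC DNA substrate (15 nM final) added for 5 min. AlphaScreen beads (10 ug/ml final) added 10 min; cleavage lowers signal.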
DT40 TDP1 CPT = qHTS for Inhibitors of human tyrosyl-DNA phosphodiesterase 1 (TDP1): qHTS in cells in presence of CPT. Potency, µM (doses to about 46.2 µM), for the others: at the top dose activity change, negative = growth inhibition, hits mostly inhibitors. chicken DT40 Tdp1-/-;hTDP1 cells + 20 nM CPT, ATP luminescence, 48 h. AID 686979, 2013. actives 12% (n = 420,000); also: nearly all actives have a fitted effect of over 55% in size
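Cell growth measured by CellTiter-Glo luminescence after a minimum 48 h, 37 C compound exposure with 20 nM CPT in Tdp1-knockout DT40 cells stably expressing hTDP1, seeded 400/well; qHTS titration format.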
RORgamma inh = qHTS for inhibitors of ROR gamma transcriptional activity | Drosophila S2 Gal4-RORgamma UAS-luciferase reporter, 20 h | Potency, µM (doses to about 53.6 µM), for the others: top-dose activity change, negative = inhibition, hits mostly inhibitors | actives 5.4% (n = 310,000); also: nearly all actives have a fitted effect of over 60% in size
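Luciferase reporter read in Schneider cells carrying Gal4-RORγ (mouse) and UAS-Photinus luciferase; cells given compound 1 h before 700 uM copper sulfate induction, then incubated 20 h at ambient temperature.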
The depositor's hits bear a star; ? = inconclusive; / = no result shown; [ ] = remark or other dose. Calls follow the shape of the dose curve; as a rule, active = well fitted curve in the direction sought with a large enough effect; inconclusive = small, poorly fitted or top-dose-only effect, or another doubt; inactive = no such curve, though single readings can be large; an effect the other way counts as inactive or inconclusive. % is scaled to controls: 0 for no effect and ±100 for the full control effect; potency is read from the fitted curve at half-maximal effect.

SMILES	Gal4-VP16 FLuc	TDP1 cell noCPT	TDP1 inh	DT40 TDP1 CPT	RORgamma inh
Cc1ccc(Cl)cc1NC(=O)CCn1c(=O)c2cccn2c2cccnc21	/	?	7.7%	?	/
COC(=O)[C@@]12C[C@@H](CC(=O)NCCc3ccccc3OC)C(=O)N(CCc3ccc(OC)c(OC)c3)C1=CCC(C)(C)C2	/	?	/	23.1µM*	/
CCCc1nc2c(Cl)cc(C(F)(F)F)cn2c1Cc1ccc(OC)cc1C	/	16.4µM*	/	20.6µM*	/
Cc1ccc(N2CCN(c3nc4ccccc4n4nnnc34)CC2)c(C)c1	/	9.5%	-2.5%	-1.0%	/
O=[N+]([O-])c1ccccc1S(=O)c1ccccc1[N+](=O)[O-]	/	16.4µM*	/	10.3µM*	/
O=C(Nc1ccccc1Cl)c1cc(C2CCCCN2C(=O)c2ccccc2)on1 (stereo not given)	/	?	/	29.1µM*	/
COc1ccc(CNC(=O)CNC(c2ccccc2)c2ccccc2)cc1OC	-8.5%	7.31µM*	4.4%	-5.4%	7.2%
CCOC(=O)c1ccc(NC(=O)COC(=O)c2cn(CC)c3nc(C)ccc3c2=O)cc1	/	?	4.5%	-2.2%	/
O=C(O)c1cccc(NC(=O)c2cccc(S(=O)(=O)Nc3cccc(C(=O)O)c3)c2)c1	/	0.7%	-1.9%	-2.8%	/
COc1ccc(C(=O)COC(=O)c2ccco2)cc1	?	-7.1%	0.0%	-0.9%	2.4%
CN(Cc1ccccc1)C(=O)c1cc2c(s1)-c1ccc(Cl)cc1SC2	/	23.1µM*	-12.7%	?	/
Cc1cccc(NC(=O)CCN2CCC(C)CC2)c1	1.8%	4.1%	/	14.6%	17.5%[1.91 µM]
O=C(Cn1c(=O)n(Cc2ccco2)c(=O)c2oc3ccccc3c21)Nc1ccccc1	/	?	2.6%	?	/
Cc1cc(C)c(C)c(C(=O)c2ccccc2C(=O)O)c1C	-11.7%	3.26µM*	0.0%	3.66µM*	15.2%
O=C(CN1CCN(Cc2ccccc2)CC1)Nc1cccc(Cl)c1Cl	/	20.6µM*	/	?	/
CN(c1ccccc1)S(=O)(=O)c1ccc(Cl)c(C(=O)Nc2nc3ccccc3[nH]2)c1	7.08µM*	14.6µM*	9.1%	14.6µM*	3.98µM*
C=CCNC(=S)N(Cc1ccccc1)Cc1ccc(F)cc1	-28.2%	-45.6%	-1.2%	?	17.8µM*
CCCCCCN1C[C@@H](n2cc(-c3ccc(F)cc3)nn2)[C@H](O)C[C@@H]1c1ccc(Cl)cc1	/	11.6µM*	/	11.6µM*	/
CCc1cccc(NC(=O)C2CCCN(c3ncnc4c3nc3n4CCCCC3)C2)c1 (stereo not given)	0.2%	?	0.3%	?	?
CC(C)c1nnc(NC(=O)CC(=O)Nc2ccccc2C(=O)O)s1	?	-24.8%	5.3%	-1.9%	11.2µM*
CN1CCN(c2ccccc2NC(=O)c2cccc([N+](=O)[O-])c2)CC1	7.3%	-13.6%	0.0%	-5.3%	1.0%
O=C(CS(=O)(=O)c1nc(-c2ccc(Cl)cc2)cn1-c1ccccc1)Nc1cccc(Cl)c1	/	?	11.8%	23.1µM*	/
CC1(C)c2ccccc2N2CC(=O)NC21/C=C/c1ccco1 (stereo not given)	?	23.1µM*	-5.2%	?	?
O=C(CN1CCN(S(=O)(=O)c2ccc(F)cc2)CC1)Nc1cc(C(F)(F)F)ccc1Cl	-21.5%	?	1.9%	20.6µM*	?
COc1ccc(-c2nc3c(Cl)cc(C(F)(F)F)cn3c2Cc2ccccc2C(F)(F)F)cc1OC	/	-17.7%	/	-4.4%	/
SMILES	Gal4-VP16 FLuc	TDP1 cell noCPT	TDP1 inh	DT40 TDP1 CPT	RORgamma inh
Cc1ccc(NC(=O)CS(=O)(=O)c2nc(-c3ccc(C)cc3)cn2-c2ccc(C)cc2)cc1	/	14.6µM*	8.8%	20.6µM*	/
CCc1ccc(Nc2nc3c(S(=O)(=O)c4cccc(Cl)c4)nnn3c3ccsc23)cc1	/	4.61µM*	-2.6%	6.51µM*	/
COc1ccccc1C(=O)C1CCCN(C(=O)c2cccnc2SC)C1 (stereo not given)	2.1%	?	2.6%	?	9.3%
COc1cc2c(=O)n(CCc3ccccc3)c(=O)n(CC(=O)Nc3ccccc3)c2cc1OC	/	-14.4%	2.5%	-14.0%	/
Oc1cc(-c2ccccc2)c2ccccc2c1	-2.9%	?	3.4%	18.4µM*	12.7%
O=C(NC(=S)Nc1ccc(NC(=O)c2cccs2)cc1)c1ccco1	?	?	2.7%	?	?
O=C(O)Cc1ccc(NC(=O)C2CC=CCC2C(=O)O)cc1 (stereo not given)	-2.0%	/	44.7µM*	/	-20.2%
CCCC[C@@H]1CCCO[C@@](C(=O)NCc2ccccc2)(C(F)(F)F)C1	-4.3%	/	-1.5%	/	-9.1%
Cc1nccn1-c1ccc(C=O)cc1	0.2%	-28.2%	2.5%	-3.5%	?
C(=C\c1ccccc1)/C=N/Nc1nc2ccccc2[nH]1	5.01µM*	7.31µM*	11.0%	7.31µM*	3.16µM*
CC1(C)Cc2cccc(OCC(=O)N3CCN(c4cccc(Cl)c4)CC3)c2O1	/	?	4.8%	?	/
COc1cc(CN2C[C@@H](CO)O[C@@H](n3cnc4c(NCc5ccncc5)ncnc43)C2)cc(OC)c1OC	/	-2.5%	/	-8.3%	/
O=c1c2c(n3cnnc3n1C1CCCCC1)-c1ccccc1CC21CCCCC1	-8.8%	25.9µM*	2.4%	20.6µM*	23.9%
CCc1ccc(NC(=O)CN2C(=O)CSc3ccc(S(=O)(=O)N(C)C)cc32)cc1	/	-20.6%	5.3%	-12.5%	/
CCCCNC(=O)/C(=C\c1ccc([N+](=O)[O-])o1)NC(=O)c1ccccc1	3.5%	?	-3.8%	16.4µM*	?
COc1ccc(N=Cc2cc(Cl)ccc2O)cc1Cl	1.2%	-3.5%	0.0%	9.6%	-4.6%
CC(C)NC(=O)N(C)C[C@H]1OCc2cnnn2CCCC(=O)N([C@@H](C)CO)C[C@H]1C	/	-5.9%	/	-13.4%	/
CCCC(c1nnnn1Cc1ccc2c(c1)OCO2)N1CCC(C(N)=O)CC1 (stereo not given)	1.5%	?	0.0%	-0.9%	-15.5%
OC(COc1ccc(Cl)cc1)CN1CCCCC1 (stereo not given)	0.0%	-13.4%	4.9%	1.8%	-17.9%
COC(=O)c1c(NC(=O)CCNCc2ccco2)sc2c1CCC2	10.6%	?	0.0%	23.1µM*	-1.7%
Oc1ccc(C[C@@H]2CNCCN2CC2(c3ccccc3)CC2)cc1	/	?	-8.1%	?	/
O=S(=O)(Nc1cc(O)cc2cccnc12)c1ccc(Cl)s1	?	/	23.2%	/	3.98µM*
Cc1ccc2c(c1)[nH]c1c(=O)n(CCC3=CCCCC3)cnc12	-9.7%	/	3.9%	/	41.3%
CCC1=Nc2cc(C(=O)NCCc3ccccc3)ccc2Sc2ccc(Cl)cc21	/	6.51µM*	0.0%	8.2µM*	/

Screens deposited in PubChem BioAssay by National Center for Advancing Translational Sciences (NCATS).
